# Measured values reported in the supplement of paper PMC8728848.
# This excerpt belongs to a sample that is enriched for the strongest signals.
# B1: Mermaid1 (Stilbonema majum) (protein)
# chain: MGSSHHHHHHSSGLVPRGSHMAASGWLRSPQGTVVKLYRRSLSWSKADEFCKDVDGRLVVDRTADMHLFLIKNVLKEKKSRVWVGLRRTAPHSRTWIWSDGTRQNEDDLDANLWLRDEPNDAAGEEECALFMYSPWEKAWGLNDYLCRGGCRSYQFICEKWIR
# Key:
# Experiment in all cases: glycan array binding signal (z-score within array); higher = stronger binding
# Details in all cases: glycan notation: IUPAC condensed, linker removed
# [1] = target: Gal(b1-4)GlcNAc(b1-3)Gal(b1-4)GlcNAc(b1-3)Gal(b1-4)GlcNAc(b1-3)Gal(b1-4)GlcNAc(b1-3)Gal(b1-4)GlcNAc(b1-2)Man(a1-3)[Gal(b1-4)GlcNAc(b1-3)Gal(b1-4)GlcNAc(b1-3)Gal(b1-4)GlcNAc(b1-3)Gal(b1-4)GlcNAc(b1-3)Gal(b1-4)GlcNAc(b1-2)Man(a1-6)]Man(b1-4)GlcNAc(b1-4)GlcNAc
# How it was run: (§1)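 Negative Z-scores can be read as non-binding. The Z-score is calculated within each array and then averaged across arrays of one protein sequence at different concentrations or buffers and across linkers. Arrays, 3228 in all, were curated from the Consortium for Functional Glycomics database and kept only where the protein sequence was available.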
# [2] = target: Gal(b1-4)GlcNAc(b1-3)Gal(b1-4)GlcNAc(b1-3)Gal(b1-4)GlcNAc(b1-3)Gal(b1-4)GlcNAc(b1-3)Gal(b1-4)GlcNAc(b1-2)Man(a1-3)[Gal(b1-4)GlcNAc(b1-3)Gal(b1-4)GlcNAc(b1-3)Gal(b1-4)GlcNAc(b1-3)Gal(b1-4)GlcNAc(b1-3)Gal(b1-4)GlcNAc(b1-2)Man(a1-6)]Man(b1-4)GlcNAc(b1-4)[Fuc(a1-6)]GlcNAc
# How it was run: as §1
# [3] = target: Gal(b1-4)GlcNAc(b1-3)Gal(b1-4)GlcNAc(b1-3)[Gal(b1-4)GlcNAc(b1-3)Gal(b1-4)GlcNAc(b1-6)]GalNAc
# How it was run: as §1
# Gal3S(b1-3)GlcNAc = target: Gal3S(b1-3)GlcNAc
# How it was run: as §1
# Gal3S6S(b1-4)GlcNAc6S = target: Gal3S6S(b1-4)GlcNAc6S
# How it was run: as §1
# Gal6P(b1-4)GlcNAc = target: Gal6P(b1-4)GlcNAc
# How it was run: as §1
# [4] = target: GalNAc(b1-3)Gal(a1-6)Gal(b1-4)Glc
# How it was run: as §1
# [5] = target: GalNAc(b1-4)GlcNAc(b1-2)Man
# How it was run: as §1
# [6] = target: GalNAc3S(b1-4)[Fuc(a1-3)]GlcNAc
# How it was run: as §1
# GlcA(b1-3)GlcNAc = target: GlcA(b1-3)GlcNAc
# How it was run: as §1
# [7] = target: GlcNAc(b1-2)Man(a1-3)[GlcNAc(b1-2)Man(a1-6)]Man(b1-4)GlcNAc(b1-4)GlcNAc
# How it was run: as §1
# [8] = target: GlcNAc(b1-2)[GlcNAc(b1-4)]Man(a1-3)[GlcNAc(b1-4)][GlcNAc(b1-2)[GlcNAc(b1-6)]Man(a1-6)]Man(b1-4)GlcNAc(b1-4)[Fuc(a1-6)]GlcNAc
# How it was run: as §1
# [9] = target: GlcNAc(b1-3)Gal(b1-3)GalNAc
# How it was run: as §1
# GlcNAc(b1-3)Gal(b1-4)Glc = target: GlcNAc(b1-3)Gal(b1-4)Glc
# How it was run: as §1
# [10] = target: GlcNAc(b1-3)Gal(b1-4)GlcNAc
# How it was run: as §1
# [11] = target: GlcNAc(b1-3)Gal(b1-4)GlcNAc(b1-3)Gal(b1-4)GlcNAc(b1-3)Gal(b1-4)GlcNAc(b1-2)Man(a1-3)[GlcNAc(b1-3)Gal(b1-4)GlcNAc(b1-3)Gal(b1-4)GlcNAc(b1-3)Gal(b1-4)GlcNAc(b1-2)Man(a1-6)]Man(b1-4)GlcNAc(b1-4)[Fuc(a1-6)]GlcNAc
# How it was run: as §1
# [12] = target: GlcNAc(b1-3)Gal(b1-4)GlcNAc(b1-6)[GlcNAc(b1-3)Gal(b1-3)]GalNAc
# How it was run: as §1
# [13] = target: Man(a1-2)Man(a1-3)[Man(a1-6)]Man(a1-6)[Man(a1-2)Man(a1-3)]Man(b1-4)GlcNAc(b1-4)GlcNAc
# How it was run: as §1
# Man(b1-4)GlcNAc = target: Man(b1-4)GlcNAc
# How it was run: as §1
# [14] = target: Neu5Ac(a2-3)Gal(b1-3)GalNAc6S
# How it was run: as §1
# [15] = target: Neu5Ac(a2-3)Gal(b1-3)GlcNAc6S
# How it was run: as §1
# [16] = target: Neu5Ac(a2-3)Gal(b1-3)[Fuc(a1-4)]GlcNAc(b1-3)Gal(b1-4)[Fuc(a1-3)]GlcNAc
# How it was run: as §1
# [17] = target: Neu5Ac(a2-3)Gal(b1-4)GlcNAc(b1-2)[Neu5Ac(a2-3)Gal(b1-4)GlcNAc(b1-4)]Man(a1-3)[GlcNAc(b1-4)][Neu5Ac(a2-3)Gal(b1-4)GlcNAc(b1-2)[Neu5Ac(a2-3)Gal(b1-4)GlcNAc(b1-6)]Man(a1-6)]Man(b1-4)GlcNAc(b1-4)GlcNAc
# How it was run: as §1
# [18] = target: Neu5Ac(a2-3)Gal(b1-4)GlcNAc(b1-6)[Gal(b1-3)]GalNAc
# How it was run: as §1
# [19] = target: Neu5Ac(a2-3)Gal(b1-4)[Fuc(a1-3)]GlcNAc(b1-3)Gal(b1-4)GlcNAc
# How it was run: as §1
# Neu5Ac(a2-3)GalNAc = target: Neu5Ac(a2-3)GalNAc
# How it was run: as §1
# [20] = target: Neu5Ac(a2-6)Gal(b1-4)GlcNAc(b1-2)Man(a1-6)Man(b1-4)GlcNAc(b1-4)GlcNAc
# How it was run: as §1
# [21] = target: Neu5Ac(a2-6)Gal(b1-4)GlcNAc(b1-3)Gal(b1-4)[Fuc(a1-3)]GlcNAc(b1-3)Gal(b1-4)[Fuc(a1-3)]GlcNAc
# How it was run: as §1
# Neu5Ac(a2-8)Neu5Ac = target: Neu5Ac(a2-8)Neu5Ac
# How it was run: as §1
# [22] = target: Neu5Gc(a2-3)Gal(b1-3)GlcNAc
# How it was run: as §1
# [23] = target: Neu5Gc(a2-8)Neu5Gc(a2-6)Gal(b1-4)GlcNAc
# How it was run: as §1
binder,measurement,setting,value
B1,glycan array binding signal (z-score),[1],0.715
same,glycan array binding signal (z-score),[2],-0.28
same,glycan array binding signal (z-score),[3],-0.17
same,glycan array binding signal (z-score),Gal3S(b1-3)GlcNAc,0.37
same,glycan array binding signal (z-score),Gal3S6S(b1-4)GlcNAc6S,-0.524
same,glycan array binding signal (z-score),Gal6P(b1-4)GlcNAc,-0.911
same,glycan array binding signal (z-score),[4],-0.59
same,glycan array binding signal (z-score),[5],3.48
same,glycan array binding signal (z-score),[6],0.714
same,glycan array binding signal (z-score),GlcA(b1-3)GlcNAc,-0.379
same,glycan array binding signal (z-score),[7],-0.645
same,glycan array binding signal (z-score),[8],-0.663
same,glycan array binding signal (z-score),[9],-0.864
same,glycan array binding signal (z-score),GlcNAc(b1-3)Gal(b1-4)Glc,0.313
same,glycan array binding signal (z-score),[10],-0.029
same,glycan array binding signal (z-score),[11],0.762
same,glycan array binding signal (z-score),[12],-0.841
same,glycan array binding signal (z-score),[13],-0.285
same,glycan array binding signal (z-score),Man(b1-4)GlcNAc,8.49
same,glycan array binding signal (z-score),[14],0.152
same,glycan array binding signal (z-score),[15],0.494
same,glycan array binding signal (z-score),[16],2.98
same,glycan array binding signal (z-score),[17],-0.428
same,glycan array binding signal (z-score),[18],5.42
same,glycan array binding signal (z-score),[19],-0.359
same,glycan array binding signal (z-score),Neu5Ac(a2-3)GalNAc,-0.535
same,glycan array binding signal (z-score),[20],-0.437
same,glycan array binding signal (z-score),[21],-0.822
same,glycan array binding signal (z-score),Neu5Ac(a2-8)Neu5Ac,-0.351
same,glycan array binding signal (z-score),[22],-0.396
same,glycan array binding signal (z-score),[23],0.03
